Laboratory results reported in publication PMC4336329 (PLoS ONE, 2015).
Out of some 310,000 compounds screened, about 2,200 (0.71%) showed an effect of 50% or more. Effects have a minus sign here. Shown is part of a subset that was picked to be rich in strong results.

Biological target: human ether-à-go-go-related gene (hERG) potassium channel (human, UniProt Q12809)
Assay: primary screen, population patch clamp on CHO cells stably expressing hERG; higher = less effect of the substance

Sequence of human ether-à-go-go-related gene (hERG) potassium channel (Q12809 whole entry, looked up): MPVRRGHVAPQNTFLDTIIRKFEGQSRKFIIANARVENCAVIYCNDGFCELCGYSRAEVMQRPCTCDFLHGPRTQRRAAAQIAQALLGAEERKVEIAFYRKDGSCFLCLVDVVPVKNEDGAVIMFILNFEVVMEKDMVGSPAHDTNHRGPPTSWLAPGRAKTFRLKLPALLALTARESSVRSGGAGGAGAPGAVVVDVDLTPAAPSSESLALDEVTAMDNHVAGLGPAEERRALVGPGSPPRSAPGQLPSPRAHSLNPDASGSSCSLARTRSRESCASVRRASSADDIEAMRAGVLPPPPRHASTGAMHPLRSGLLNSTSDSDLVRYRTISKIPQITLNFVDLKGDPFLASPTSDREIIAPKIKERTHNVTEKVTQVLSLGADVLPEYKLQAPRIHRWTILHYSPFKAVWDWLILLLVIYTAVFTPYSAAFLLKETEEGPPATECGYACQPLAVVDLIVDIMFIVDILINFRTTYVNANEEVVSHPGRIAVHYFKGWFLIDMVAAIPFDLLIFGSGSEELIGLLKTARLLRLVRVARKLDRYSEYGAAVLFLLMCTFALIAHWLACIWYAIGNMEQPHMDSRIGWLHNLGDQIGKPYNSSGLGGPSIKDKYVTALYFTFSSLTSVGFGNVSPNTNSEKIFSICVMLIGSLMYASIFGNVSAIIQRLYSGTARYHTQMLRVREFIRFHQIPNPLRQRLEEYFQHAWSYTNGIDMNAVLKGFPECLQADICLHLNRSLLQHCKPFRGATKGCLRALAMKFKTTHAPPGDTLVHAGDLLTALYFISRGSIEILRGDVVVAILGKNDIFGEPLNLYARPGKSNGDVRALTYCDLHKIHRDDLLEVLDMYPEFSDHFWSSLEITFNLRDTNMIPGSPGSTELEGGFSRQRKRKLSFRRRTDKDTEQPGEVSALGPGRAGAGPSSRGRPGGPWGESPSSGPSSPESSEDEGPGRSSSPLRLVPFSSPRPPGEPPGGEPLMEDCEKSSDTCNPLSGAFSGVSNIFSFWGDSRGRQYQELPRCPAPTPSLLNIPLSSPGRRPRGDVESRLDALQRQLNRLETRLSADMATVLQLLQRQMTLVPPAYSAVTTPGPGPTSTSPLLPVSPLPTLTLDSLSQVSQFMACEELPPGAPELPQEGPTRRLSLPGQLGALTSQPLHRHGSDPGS

SMILES	hERG current change (%, negative = inhibition) at 1uM [%]
O=C(NCCCCc1ccccc1)Nc1cccc(F)c1	4.51
CCO[C@@H]1OC(C(=O)N2CCN(Cc3ccc4c(c3)OCO4)CC2)=C[C@H](c2ccc(C(F)(F)F)cc2)[C@H]1CCCO	3.44
Cc1cccc(C(=O)O/N=C(\N)CS(=O)(=O)c2ccccc2)c1	5.74
O=S1(=O)CCC(NC(=S)Nc2ccc3ccccc3c2)C1 (stereo not shown)	11.6
Cn1c(=O)cc(SCC(=O)N2CCCC2)c2ccccc21	9.79
CCCCN(CCCC)CCNC(=O)c1cn(CC)c2ccc(S(=O)(=O)N(C)C3CCCCC3)cc2c1=O	-84.2
Fc1ccc(NCc2ccccc2F)cc1Cl	-76.5
CSc1ccc(-c2nc3cnccn3c2Nc2ccc3c(c2)OCO3)cc1	9.9
O=C(NC1CCCCC1)N(C1=NCCCCC1)c1ccc(Br)cc1	13.1
COc1ccc(CC[NH+](C)CCCN2CC(c3ccccc3)CC2=O)cc1OC.O=C([O-])C(=O)[O-] (stereo not shown)	-61.9
N#Cc1ccc(CN2CCN(C(=O)CCNS(=O)(=O)c3ccc(F)c(Cl)c3)CC2)cc1	-29.3
CCCCN(C)C(=O)c1nc2ccccn2c1CN1CCSCC1	12.1
CCN(CC)c1ccc(NC(=O)CN2CCN(CC(=O)Nc3ccc(OC)cc3)CC2)cc1	-59.5
O=C1C2CCCCN2C(=O)N1CCCCN1CCN(c2ccc(F)cc2)CC1 (stereo not shown)	-7.05
CCOc1ccc(-c2cc(C(=O)O)c3ccccc3n2)cc1	7.66
CC1CN(C(C)C)C(C)CC1OC(=O)c1ccccc1 (stereo not shown)	16.7
COc1cc(CN2CCC(CO)(CCOc3ccccc3)CC2)cc(OC)c1	-8.26
O=C(NCCCN1CCN(c2ccccc2F)CC1)Nc1ccccc1[N+](=O)[O-]	-51.1
CNC(C)Cc1ccccc1Sc1ccc(O)cc1.Cl (stereo not shown)	-21.1
COc1ccc(C(=O)N2CCN(C3CCCCC3)CC2)cc1OC.O=C(O)C(=O)O	-74.2
Cc1c(Cl)cccc1-c1ccc(C(=O)N2CCN(c3ccc([N+](=O)[O-])cc3)CC2)o1	-1.98
CN1CC[C@@]2(C)c3cc(O)ccc3N(C)C2O1 (stereo partly shown)	4.17

SMILES	hERG current change (%, negative = inhibition) at 1uM [%]
O=C(/C=C/c1ccco1)Nc1cccc(S(=O)(=O)N2CCOCC2)c1	-5.85
Cc1cc(NC(=O)NCc2ccccc2)c(=O)n(Cc2ccccc2F)c1	7.05
CCOc1cccc(/C=N/N2C(C)CCCC2C)c1O (stereo not shown)	2.07
CC(C)c1ccc(C(=O)NCCCN2CCOCC2)cc1	2.78
CC(=O)NC(=S)NNC(=O)CCc1ccccc1	6.91
CC(NC(=O)c1ccc2c(c1)OCCO2)c1ccc(S(N)(=O)=O)cc1 (stereo not shown)	-3.42
CC(=O)Nc1ccc2oc(C)nc2c1	22.4
CCOC(=O)/C=C1\SCC(=O)N1CC(=O)Nc1ccc(OC)c(OC)c1	12.2
C#CCNC(=O)C1=C[C@H](c2ccc(Br)cc2)C[C@H](OCCCCO)O1	11.3
CSc1oc(-c2ccc(F)cc2)nc1S(=O)(=O)c1ccccc1	-1.68
COc1ccccc1CCNC(=O)C1CCN(c2nnc(C)c3c(C)n(-c4ccc(C)cc4)nc23)CC1	14.7
CS(=O)(=O)N1CCc2cc(C(=O)Nc3ccc(COCC(F)(F)F)cc3)ccc21	10.4
O=C(CSc1nnc(-c2cccnc2)n1-c1ccccc1)NCc1ccc2c(c1)OCO2	-47.9
COc1ccc(C(OCC(O)CNCCc2ccc(S(N)(=O)=O)cc2)c2ccc(OC)cc2)cc1 (stereo not shown)	-1.33
COc1cccc(Nc2cc(C)nc3ccccc23)c1	-65.2
O=C1Nc2ccc(Cl)cc2/C1=C/C1CC=CCC1 (stereo not shown)	7.83
CCOC(=O)c1ccc(NCc2cccnc2)cc1	8.24
COc1cccc(NC(=O)c2cc(-c3cccnc3)nc3c(Cl)cccc23)c1	7.59
O=C1CC2(CCN(C(=O)c3ccccc3[N+](=O)[O-])CC2)Oc2ccccc21	-19
CCC(C)(C)n1nnnc1C(c1ccc2ncccc2c1)N1CCN2CCCC2C1 (stereo not shown)	8.16
CCOC(=O)CSc1c(-c2ccc(Cl)cc2)[nH]c2ccccc12	1.02
Cc1cc(Cl)ccc1OCC(=O)NNC(=O)CCOc1ccccc1	-0.757

SMILES	hERG current change (%, negative = inhibition) at 1uM [%]
COc1cc(NC(=O)CN2CCN(Cc3ccc4c(c3)OCO4)CC2)cc(OC)c1.O=C(O)C(=O)O	-9.16
O=C1CCCC(O)=C1C1NCCc2ccccc21 (stereo not shown)	9.52
O=C(NCCCO)c1ccc2[nH]c3ccccc3c2c1	13.4
C/C=C(\C)C(=O)NCCN1C2=NC[C@H](C(C)C)N2C[C@H]1Cc1ccc(O)cc1	29.8
Cn1c(CN2CCCC2)nc2cc(NS(=O)(=O)c3ccc(Cl)cc3)ccc21	-31
CS(=O)(=O)c1ccccc1C(=O)N(CCc1ccccc1)Cc1ccccc1	9.2
CCOc1ccc(C(=O)N2CCC(C(=O)c3ccc4c(c3)OCCO4)CC2)cc1	-61.5
CC(C)C[C@H](NC(=O)c1[nH]cnc1C(=O)N[C@@H](Cc1ccccc1)C(=O)OCc1ccccc1)C(=O)OCc1ccccc1	10.2
COc1ccccc1S(=O)(=O)Cc1ccc(C(=O)NCCCN2CCN(c3ccc(F)cc3)CC2)o1	-68.3
Cc1cc(C)nc(SCc2ccc([N+](=O)[O-])cc2)n1	6.29
CC(Cc1ccccc1)NCC(=O)Nc1cc(N(C)C)nc2ccccc12.O=C(O)C(=O)O (stereo not shown)	-73.5
COc1ccccc1C(=O)C1CCCN(C(=O)C2CCCC2)C1 (stereo not shown)	8.68
Brc1ccccc1OCCCN1CCCCCC1.O=C(O)C(=O)O	-59.2
COc1ccc(NC(=O)Nc2cccc(OC)c2)cc1	-2.63
CCn1cc(CN2CCC(n3nccc3NC(=O)c3ccccc3OC)CC2)cn1	-53.5
OCC1(CCOc2ccccc2)CCN(Cc2ccc(OC(F)F)cc2)CC1	-87.1
Cc1cc(-c2ccccc2)nc2cc(C(=O)N(Cc3ccccc3)Cc3ccccc3)nn12	-3.92
Cc1cccc(NC(=O)CN2CCN(C(=O)C(C)Oc3ccc(C#N)cc3)CC2)c1C (stereo not shown)	-54.7
COc1ccc(C(Nc2cc(C)ccn2)c2ccc3ccc(C)nc3c2O)cc1 (stereo not shown)	4.46
CC(=O)c1cc(C#N)c(SCc2ccc([N+](=O)[O-])cc2)nc1C	10.4
CN1CCN(c2ccccc2NC(=O)c2ccc([N+](=O)[O-])cc2Cl)CC1	0.769
CCN1CCN(c2ccc(S(=O)(=O)N3CCCCC3)cc2NC(=O)c2ccc(OC(F)F)cc2)CC1	-56.4

SMILES	hERG current change (%, negative = inhibition) at 1uM [%]
CCOC(=O)C1(CCOc2ccccc2)CCN(Cc2ccc(O)c(OC)c2)CC1	-69.9
O=C(c1nn(Cc2ccccc2)c(=O)c2ccccc12)N1CCN(c2ccccn2)CC1	-14.5
Cc1cc(/C=N/NC(N)=S)c(C)n1-c1ccc(Cl)cc1	1.13
CCOC(=O)c1ccc2c(c1)n(CC)c(/C=C/Nc1ccccc1)[n+]2CC.[I-]	-86.7
Cc1cc(/C([O-])=C(/C(=S)Nc2ccc(F)cc2)[n+]2ccccc2)c(C)n1-c1ccc(F)cc1	-1.77
COc1ccc(-c2nc(=S)[nH][nH]2)cc1OC	10.4
CCOc1c(Br)cc(CNc2ncn[nH]2)cc1OC	9.07
Cc1cc(C(=O)N2CCN(c3ccc([N+](=O)[O-])cc3)CC2)no1	-36
OCC1(Cc2cccc(C(F)(F)F)c2)CCN(Cc2cc(F)cc(F)c2)CC1	4.2
COc1ccc(-c2noc(CSc3nc4ccccc4c(=O)n3-c3ccccc3)n2)cc1	1.58
CCN(CC(=O)NCc1ccc(Cl)cc1)C(=O)CCC(=O)c1ccc(F)cc1	-52.2
O=S(=O)(NC1CCC(NS(=O)(=O)c2c(F)cccc2F)CC1)c1ccc2c(c1)OCCO2 (stereo not shown)	10.7
CCCOc1ccc(/C=c2\sc3nc(-c4ccco4)nn3c2=O)cc1OCC	5.32
CN1C(=O)C(=Cc2ccccc2OS(=O)(=O)c2ccccc2)C(=O)N(C)C1=O	9.02
O=C(Nc1ccccc1Cl)c1ccc(S(=O)(=O)NCC2CCCO2)cc1 (stereo not shown)	-7.62
CNC(=S)N1CCN(c2ccc([N+](=O)[O-])cc2)CC1	-40.5
Cc1ccc(-c2nc(CS(=O)CC(=O)N3CCC4(CC3)OCCO4)c(C)o2)cc1 (stereo not shown)	-3.05
COc1ccc(N2CCN(C(=O)c3oc4ccccc4c3NC(=O)Cc3cccc(OC)c3)CC2)cc1	3.16
CCOC(=O)CSc1nc2ccccc2c(=O)n1CC	-1.18
